Data published in PubChem BioAssay AID485364 (National Center for Advancing Translational Sciences (NCATS), 2010).
Several values for one entry are separate records, joined by “and”; a condition that tells them apart may be missing. Equal entries are not always repeated. Among all 360,000 compounds or so, about 11,000 (3.1%) were called active. A call without a number means that no potency is given here. Inconclusive results (about 4%) are left out. The sample holds actives, similar compounds and a random draw of the others, so the mix is not that of the screen. Calls follow the shape of the dose curve; as a rule, active = well fitted inhibition curve with a large enough effect; inconclusive = small, poorly fitted or top-dose-only effect; inactive = no such curve, though single readings can be large or run the other way. Some structures have more than one record in an assay (separate samples or runs), and their calls can disagree.

The molecules below were run against Schistosoma mansoni thioredoxin glutathione reductase (TGR) (UniProt Q962Y6) (assay: qHTS Assay for the Inhibitors of Schistosoma Mansoni Peroxiredoxins). Details: purified TGR, DTNB reduction, TNB absorbance 405 nm; series mostly up to 114 µM.
Method in brief: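 TGR 20 nM + NADPH 100 uM (dispensed conc.), cpd preinc 15 min RT; start with NADPH (500 uM addition) then DTNB (15 mM addition). Kinetic TNB absorbance, 405 nm filter. Four-parameter Hill fit across titration.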
Also: nearly all actives have a fitted effect of over 60% in size.
Potency is read from the fitted curve at half-maximal effect.

| SMILES | Potency |
| --- | --- |
| Cc1ccccc1-c1nc(CS(=O)(=O)CC(=O)Nc2cc(Cl)cc(Cl)c2)c(C)o1 | inactive |
| CCNC(=S)Nc1cccc(Cl)c1C | inactive |
| O=C1CSC2(C(=O)N(Cc3ccccc3)c3ccccc32)N1c1cccc(F)c1 (stereo unspecified) | inactive |
| COc1ccc(-c2nc(CS(=O)(=O)CC(=O)NCc3cccc(Br)c3)c(C)o2)cc1 | inactive |
| O=C(Cn1cnc2c(oc3ccccc32)c1=O)Nc1ccc(OC(F)(F)F)cc1 | inactive |
| CCCCN(C(=O)c1nn(C)c(=O)c2ccccc12)c1c(N)n(CCC)c(=O)[nH]c1=O | inactive |
| CCOC(=O)c1ccc(COC(=O)CCc2nc(-c3ccccc3)c(-c3ccccc3)o2)cc1 | inactive |
| CCC1CCCCN1S(=O)(=O)c1ccc(NC(=O)c2cc(=O)c3ccccc3o2)cc1 (stereo unspecified) | inactive |
| CCOc1ccccc1C(=O)Nc1ccc2c(c1)N(C)C(=O)c1ccccc1S2 | inactive |
| Cc1c(NC(=O)Nc2ccc(F)c(Cl)c2)c(=O)n(-c2ccccc2)n1C | inactive |
| Cc1ccc(Nc2nnc(-c3ccc(C)c(S(=O)(=O)N4CCCCC4)c3)c3ccccc23)cc1 | inactive |
| CC(NC(=O)CSc1nc2c(cc1C#N)CN(C)CC2)c1ccccc1 (stereo unspecified) | inactive |
| COc1ccc(OC)c(C(C)NC(=S)Nc2ccc(S(=O)(=O)Nc3ncccn3)cc2)c1 (stereo unspecified) | inactive |
| Cc1ccc(C(=O)Cc2nnc(C)s2)cc1 | 10 µM (active) |
| Cc1cc(C)n2nc(C(=O)NC(C)(C)C)nc2n1 | inactive |
| COc1ccc(-c2nc(Cn3c(=O)cc(C)c4c(C)nn(-c5ccccc5)c43)c(C)o2)cc1OC | inactive |
| COc1ccc(-c2nc3c4ccccc4n(CC(=O)Nc4ccc(C(C)=O)cc4)c(=O)n3n2)cc1 | inactive |
| CCOc1ccc(CNC(=O)CCc2c(C)nn(-c3ccc(N4CCCCC4)nn3)c2C)cc1 | inactive |
| O=C(CSc1nnc(-c2cccnc2)n1Cc1ccco1)c1ccc(Cl)c(Cl)c1 | 22.4 µM (active) |
| CCOc1ccc(NC(=O)Cn2c(C)ccc(C#N)c2=O)cc1 | inactive |
| Cc1ccc(S(=O)(=O)CC(=O)NC(C)c2ccccc2)cc1 (stereo unspecified) | inactive |
| Cc1ccc(CN2CCC(CNC(=O)c3cnn(-c4ccccc4Cl)c3C3CCN(C(=O)OC(C)(C)C)CC3)CC2)cc1 | inactive |
| O=C(NCc1ccccc1)c1cccc(NC(=O)N2CCSc3ncccc32)c1 | inactive |
| Cc1oc(C)c2c(=O)cc(-c3ccc4c(c3)OCO4)cc(OC(=O)c3ccc(Cl)cc3)c12 | inactive |
| CC1=C(C(=O)N2CCN(c3cccc(C(F)(F)F)c3)CC2)C2(CCCCC2)OC1=O | inactive |
| Cc1cc(OCC(=O)Nc2ncn[nH]2)c(C)c(C)c1Br | inactive |

| SMILES | Potency |
| --- | --- |
| O=C(CSc1nc2ccccc2nc1Cc1ccccc1)N1CCCCC1 | inactive |
| COc1cccc(CSc2nc3nc(C)cc(C)n3n2)c1 | inactive |
| COc1ccc(Cl)cc1NC(=O)Cn1nc(-c2ccc(C)cc2)n(C)c1=S | inactive |
| COc1ccc(-n2nnnc2SCC(=O)NCc2cccs2)cc1 | inactive |
| COc1cc(Br)cc(/C=N/c2ncn[nH]2)c1O | inactive |
| S=C(NCCc1ccccc1)NCC1CCCO1 (stereo unspecified) | inactive |
| CCCCn1c(N)c(N(CC)C(=O)c2ccccc2C(F)(F)F)c(=O)[nH]c1=O | inactive |
| Cc1ccc(S(=O)(=O)c2nc(-c3cccs3)oc2NCc2cccnc2)cc1 | inactive |
| CC1Cc2cc(S(=O)(=O)CCC(=O)Nc3ccc(F)c(Cl)c3)ccc2N1C(=O)C1CC1 (stereo unspecified) | inactive |
| Cc1ccc(Cl)cc1N(C)C(=O)C1CCCN(c2ncnc3onc(-c4ccc(F)cc4)c23)C1 (stereo unspecified) | inactive |
| Cc1ccc(NC(=O)Nc2ccc3oc(C)nc3c2)cc1 | inactive |
| CCCCN(C(=O)c1ccc(C)o1)c1c(N)n(CCCC)c(=O)[nH]c1=O | inactive |
| CCOC(=O)c1ccc(-n2c(CCC(=O)O)ccc2-c2ccccc2)cc1 | 28.2 µM (active) and 50.1 µM (active) |
| COc1ccc(CS(=O)/C(Cl)=C(/Cl)C(=O)Nc2ccc(OC)nc2)cc1 (stereo unspecified) | 0.447 µM (active) |
| COC(C(=O)NCc1ccccc1C)c1ccccc1 (stereo unspecified) | inactive |
| COc1ccc2c(c1)c(=O)c(C(=O)c1ccccc1)cn2CC(=O)Nc1ccc2c(c1)OCCO2 | inactive |
| COc1ccc(C)cc1NC(=O)C(=O)NCCc1sc(-c2cccc(C)c2)nc1C | inactive |
| COc1cccc(C(=O)NC2=NC(c3ccc(N(C)C)cc3)CC(=O)N2)c1 (stereo unspecified) | inactive |
| COc1c(O)cc2oc(-c3ccc(O)c(O)c3)cc(=O)c2c1O | 39.8 µM (active) |
| O=C(CNc1ccc(F)cc1F)NC(=O)NCc1ccco1 | 28.2 µM (active) |
| CCCNC(=S)N1CCC(NC(=O)c2ccc(OC)cc2)CC1 | inactive |
| Fc1cc(Br)ccc1NC(=S)Nc1cccnc1 | 10 µM (active) |
| O=C(Nc1ccc(S(=O)(=O)Nc2ccccn2)cc1)c1ccccc1 | inactive |
| Cc1cccc(C(C)C)c1NC(=O)C(NS(=O)(=O)c1cccc2nsnc12)c1ccccc1 (stereo unspecified) | inactive |
| CC(C)NS(=O)(=O)c1ccc(NC(=O)c2cccnc2)cc1 | inactive |
| O=C(c1ccc2c(c1)N(Cc1ccccc1F)C(=O)c1ccccc1S2(=O)=O)N1CCOCC1 | inactive |

| SMILES | Potency |
| --- | --- |
| COc1cccc(-c2nc(S(=O)(=O)c3ccc(C)cc3)c(NCc3ccccc3)o2)c1 | 44.7 µM (active) |
| COc1cccc(NC(=O)CN2CCN(CC(=O)Nc3ccccc3Cl)CC2)c1 | inactive |
| COc1cc(NS(=O)(=O)c2ccc(NC(=O)c3ccc(S(=O)(=O)N4CCCCC4)cc3)cc2)ncn1 | inactive |
| O=S(=O)(c1ccc(Br)cc1)c1nc(-c2ccccc2)oc1NCc1cccnc1 | inactive |
| Cc1ccc(NC(=O)c2ccc3[nH]c(C)cc(=O)c3c2)c(C)c1 | inactive |
| Cc1ccc(-c2nc(CS(=O)(=O)CC(=O)NCc3ccccc3Cl)c(C)o2)cc1 | inactive |
| Fc1ccc(CN2CCc3nc(Nc4ccccc4)ncc3C2)cc1F | inactive |
| Cc1ccc(NC(=O)c2cn3c4c(ccc(Cl)c4c2=O)OC(C)C3)cc1C (stereo unspecified) | inactive |
| COc1ccc(NC(=O)Cn2c(-c3ccc(OC)cc3)cn(-c3ccc(C)cc3)c2=O)cc1 | inactive |
| COc1cc(OC)cc(-c2nc3nc(C)c(CCC(=O)Nc4ccc(C)cc4)c(C)n3n2)c1 | inactive |
| CCS(=O)(=O)N1CCc2cc(C(=O)N3CCN(c4ccccc4OC)CC3)ccc21 | inactive |
| Cc1nc(SCC(=O)Nc2ccc(C(=O)O)cc2)n[nH]1 | inactive |
| Cc1ccccc1-c1nc(CS(=O)(=O)CC(=O)NC(C)c2ccccc2)c(C)o1 (stereo unspecified) | inactive and 39.8 µM (active) |
| Cc1ccc(CNS(=O)(=O)c2ccc(C(=O)N(C)C)s2)cc1 | inactive |
| CCc1ccc(NC(=O)CCS(=O)(=O)c2cc3c(cc2Cl)NC(=O)CO3)cc1 | inactive |
| Cc1cc(C)c2oc(-c3cccc(NC(=O)c4cccc(F)c4)c3C)nc2c1 | inactive |
| Cc1ccc(Cc2c(C)nc3nc(SCC(=O)NCCN4CCOCC4)nn3c2C)cc1 | inactive |
| Cc1ccc(SCC(=O)Nc2ccc3oc(-c4ccccc4C)nc3c2)cc1 | inactive |
| CCOc1ccc(C(=O)c2cn(Cc3ccc(F)cc3)c3ccc(F)cc3c2=O)cc1 | inactive |
| Cc1ccc(CSCC(N)C(=O)O)cc1 (stereo unspecified) | 28.2 µM (active) |
| Cc1ccccc1NC(=O)c1c(NC(=O)c2ccccc2F)sc2c1CCC(C)C2 (stereo unspecified) | inactive |
| CC(=O)Nc1ccc(N2C(=O)C3C4C=CC(CC4)C3C2=O)cc1 (stereo unspecified) | inactive |
| O=C(NC(=S)Nc1ccc(S(=O)(=O)Nc2ncccn2)cc1)c1cccc(Br)c1 | 20 µM (active) |
| N#Cc1ccccc1S(=O)(=O)N1CCN(Cc2c(O)ccc3ccccc23)CC1 | 0.891 µM (active) |
| CC(C)(C)c1ccc(/C=C2\Oc3c(ccc(O)c3CN3CCN(CCO)CC3)C2=O)cc1 | 50.1 µM (active) |
| COc1ccccc1N1CCN(CC(=O)NC(=O)NCc2ccco2)CC1 | inactive |

| SMILES | Potency |
| --- | --- |
| COc1cc(NC(=O)c2cc(C3CC3)nc3c2c(C)nn3-c2ccccc2)cc(OC)c1 | inactive |
| COc1ccc(-c2ccc(CCC(=O)O)n2-c2ccc(O)cc2)cc1 | 39.8 µM (active) |
| COc1cc(NS(=O)(=O)c2ccc(NC(=O)CN3C(=O)c4ccccc4C3=O)cc2)ncn1 | inactive |
| COc1cccc(-c2nc(CS(=O)(=O)CC(=O)N3CCN(c4cc(C)ccc4C)CC3)c(C)o2)c1 | inactive |
| CN1CCc2nc(SC(C(=O)O)c3ccccc3)c(C#N)c(-c3cccs3)c2C1 (stereo unspecified) | 39.8 µM (active) |
| CC1CCC(N2CC(=O)N(CCC3=CCCCC3)C(c3ccc(F)cc3)C2=O)CC1 (stereo unspecified) | inactive |
| Cc1cccc2nc(-c3ccc(Cl)s3)c(Nc3ccc4c(c3)OCCO4)n12 | inactive |
| Cc1cc(C)n2nc(SCC(N)=O)nc2n1 | inactive |
| CCc1ccc(CNCc2c(C(=O)O)n(Cc3ccc(F)cc3Cl)c3cc(OC)ccc23)cc1 | inactive |
| NC1=NC(c2cc(F)cc(F)c2)n2c(nc3ccccc32)N1 (stereo unspecified) | inactive |
| COc1ccc(C2C3=C(CCCC3=O)N(CC(=O)O)C3=C2C(=O)CCC3)cc1 | inactive |
| Cc1cc2cc(CNC(=O)c3cccs3)ccc2[nH]1 | 31.6 µM (active) |
| COC(=O)c1ccc(OC(=O)c2cnccn2)cc1 | 56.2 µM (active) |
| COc1ccc(-c2cn(-c3ccc(C)cc3)c(=O)n2CC(=O)Nc2ccc(OC)c(OC)c2)cc1 | inactive |
| CCOc1ccccc1CNC(=O)C1CCCN(S(=O)(=O)c2ccc3c(ccn3C)c2)C1 (stereo unspecified) | inactive |
| CCOc1ccc(Nc2ncnc3scc(-c4ccc(OC)cc4)c23)cc1 | inactive |
| Cc1cc(NS(=O)(=O)c2ccc(NC(=O)c3cccnc3)cc2)nc(C)n1 | inactive |
| CCOC(=O)Nc1ccc2c(c1)N(C(=O)CCCl)c1ccccc1[S@]2=O | 14.1 µM (active) |
| Cc1ccc(C)c(N2CCN(CCCNC(=O)Nc3ccc(Cl)cc3)CC2)c1 | inactive |
| Cc1ccc(C(=O)NC(=S)Nc2ccccc2C)cc1 | 31.6 µM (active) |
| CCOC(=O)C(Cc1ccccc1)NC(=O)CCc1c(C)nc2c(c(C)nn2-c2ccc(C)c(C)c2)c1C (stereo unspecified) | inactive |
| O=[N+]([O-])c1ccc(C=Nc2ccc(Cl)cc2Cl)s1 | 25.1 µM (active) |
| CCN1CCN(C(c2ccc(C)cc2)c2c(O)cc(C)n(Cc3ccco3)c2=O)CC1 (stereo unspecified) | 4.47 µM (active) |
